Screening data from PubChem.
BAZ2B inh: qHTS Assay for Inhibitors of BAZ2B; AlphaScreen BAZ2B-H3K14Ac peptide displacement; Potency, µM (top dose mostly 114 µM), for the others: at the top dose activity change, negative = inhibition, most hits filed as inhibitors; 4.4% of 360,000 active; also: % is scaled to controls: 0 for no effect and ±100 for the full control effect; nearly all actives have a fitted effect of over 60% in size
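Multi-concentration screen (max 110 uM) measuring displacement of acetylated histone H3 peptide from BAZ2B by AlphaScreen, using 50 nM protein, 50 nM peptide and 10 ug/mL streptavidin donor plus Ni-chelate acceptor beads.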
JMJD2A Tudor: qHTS Assay for Inhibitors of JMJD2A-Tudor Domain | AlphaScreen JMJD2A-Tudor / H3K4me3 peptide binding | Potency, µM (series often up to 114 µM), for inactives: at the highest dose activity change, negative = inhibition, actives largely listed as inhibitors | 4.4% of 390,000 active | Lysine-specific demethylase 4A (Homo sapiens), O75164; also: % is scaled to controls: 0 for no effect and ±100 for the full control effect; nearly all actives have a fitted effect of over 50% in size
Sfp PPTase inh: qHTS Assay for Inhibitors of Bacillus subtilis Sfp phosphopantetheinyl transferase (PPTase). 4'-phosphopantetheinyl transferase ffp (Bacillus subtilis), Q9F4F7. Biochemical Sfp PPTase activity, qHTS. Potency, µM, inactives show largest response in the series, negative = inhibition, most hits filed as inhibitors. 3.5% of 310,000 active. AID 1490, 2009;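 also: the enzyme is Sfp with the accession as filed and its product quenches rhodamine fluorescence; 0% = enzyme reaction without inhibitor and -100% = no enzyme wells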
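Reaction rates are the 30-min fluorescence difference (ex 525, em 598 nm) in wells containing 15 nM Sfp, 5 uM rhodamine-CoA and 12.5 uM BHQ-2-YbbR at pH 7.6 with 10 mM MgCl2.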
G9a block: qHTS Assay for Inhibitors of Histone Lysine Methyltransferase G9a. 8.8% of 350,000 active. G9a H3K9 monomethylation, AlphaScreen, 2 h. Potency, µM (highest dose often 102 µM), for inactives: at the top dose activity, negative = inhibition, hits mostly inhibitors. Histone-lysine N-methyltransferase EHMT2 (Homo sapiens), Q96KQ7; also: % is scaled to controls: 0 for no effect and ±100 for the full control effect; nearly all actives have a fitted effect of over 75% in size
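Quantitative HTS format: methyltransferase activity on a biotin-tagged H3K9 peptide is measured by AlphaScreen, using a rabbit anti-monomethyl-H3K9 antibody with streptavidin donor and anti-IgG acceptor beads. Final levels are 20 nM enzyme, 500 nM peptide, 20 uM SAM; 2 h RT.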
ALOX12 inh: Primary qHTS assay for inhibitors of human arachidonate 12S-lipoxygenase (ALOX12): Round 2 | Polyunsaturated fatty acid lipoxygenase ALOX12 (Homo sapiens), P18054 | purified 12hLO, xylenol orange hydroperoxide absorbance | Potency, µM (titrated, usually from 108 µM), inactives show top-dose activity change, negative = inhibition, hits mostly inhibitors | 1.1% of 580,000 active | AID 1671190, 2021; also: % is scaled to controls: 0 for no effect and ±100 for the full control effect
Target sequence (P18054 whole entry, looked up): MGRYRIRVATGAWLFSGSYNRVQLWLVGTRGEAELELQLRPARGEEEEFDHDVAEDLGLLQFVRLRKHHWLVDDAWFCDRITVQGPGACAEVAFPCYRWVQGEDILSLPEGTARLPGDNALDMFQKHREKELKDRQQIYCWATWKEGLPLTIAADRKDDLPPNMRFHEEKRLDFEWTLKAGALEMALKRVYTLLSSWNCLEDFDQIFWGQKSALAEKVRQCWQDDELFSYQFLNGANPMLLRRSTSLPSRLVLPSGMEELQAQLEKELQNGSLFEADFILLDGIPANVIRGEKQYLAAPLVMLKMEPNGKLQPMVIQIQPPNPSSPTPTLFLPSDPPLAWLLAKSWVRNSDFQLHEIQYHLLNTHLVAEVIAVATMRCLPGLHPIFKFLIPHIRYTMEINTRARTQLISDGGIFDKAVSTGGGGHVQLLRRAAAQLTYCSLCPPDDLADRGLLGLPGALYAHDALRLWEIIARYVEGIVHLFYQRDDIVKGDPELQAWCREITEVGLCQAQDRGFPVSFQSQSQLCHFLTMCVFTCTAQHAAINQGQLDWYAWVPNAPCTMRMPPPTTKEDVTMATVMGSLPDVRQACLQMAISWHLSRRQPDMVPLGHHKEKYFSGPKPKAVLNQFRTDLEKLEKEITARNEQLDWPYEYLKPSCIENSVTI
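Purified human 12hLO at 150 nM in 25 mM Hepes, 0.01% Triton X-100, pH 7.0, preincubated 15 min at room temperature with compound. Reaction started with 40 uM arachidonic acid, 30 min at room temperature. Hydroperoxide measured by Fe-xylenol orange, 573/405 nm absorbance ratio.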
HP1b chromo inh: HTS for Inhibitors of HP1-beta Chromodomain Interactions with Methylated Histone Tails | AID 540317, 2011 | Potency, µM (titrated, usually from 114 µM), without a hit: top-dose activity change, negative = inhibition, actives largely listed as inhibitors | 0.56% of 390,000 active | Chromobox protein homolog 1 (Homo sapiens), P83916 | AlphaScreen HP1-beta / biotin-H3K9me3 peptide binding; also: nearly all actives have a fitted effect of over 70% in size
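Compound inhibition of the preformed complex between 50 nM HP1-beta and 50 nM biotinylated H3K9me3 peptide was read by AlphaScreen. Buffer was PBS pH 7.4 with 0.01% Tween-20. Incubations ran 30 min at room temperature, with 10 ug/mL donor/acceptor beads.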
* marks the source's active call; other numbers are inactive results; ? = inconclusive; nt = not tested or not shown; [ ] = dose if it differs, or a comment. Rows were chosen to be rich in hits. Some 8.7% of all compounds tested hit in one or more screens of this group. Calls follow the shape of the dose curve; as a rule, active = well fitted curve in the direction sought with a large enough effect; inconclusive = small, poorly fitted or top-dose-only effect, or another doubt; inactive = no such curve, though single readings can be large; an effect the other way counts as inactive or inconclusive. Potency is read from the fitted curve at half-maximal effect.

SMILES | BAZ2B inh | JMJD2A Tudor | Sfp PPTase inh | G9a block | ALOX12 inh | HP1b chromo inh
CCN1CCN(C(=O)c2ccc3c(c2)N(Cc2cccc(F)c2)C(=O)c2ccccc2S3)CC1 | -18% | 79µM* | nt | ? | -12% | 17%
CC1Oc2ccc(NC(=O)c3ccc(F)cc3)cc2CN(Cc2ccccc2F)C1=O (centres undefined) | nt | nt | nt | nt | 27% | nt
CC(=O)N(c1ccc2oc(=O)sc2c1)S(=O)(=O)c1cccc2cccnc12 | -19% | -12% | -13% | 22µM* | ? | 22%
Cc1ccccc1OCC(O)Cn1c(N)nc2c1c(=O)n(C)c(=O)n2C (centres undefined) | nt | nt | nt | nt | -15% | nt
O=C(Nc1nnc(-c2ccc(Cl)s2)o1)C1CC1 | nt | -27% | 5% | -49% | -3% | 30%
CCN(CC)S(=O)(=O)c1ccc(C(=O)Nc2ccccc2OC(F)F)cc1 | nt | nt | nt | nt | -5% | nt
Cn1cc(C(=O)N2CCN(Cc3ccc4c(c3)OCCO4)CC2)c(-c2ccc3c(c2)OCCCO3)n1 | nt | nt | nt | nt | 10% | nt
Cc1noc(C)c1C(=O)Nc1ccc(S(=O)(=O)N2CCC(C)CC2)cc1 | -6% | -11% | nt | 22µM* | -29% | 33%
COc1cc(C#N)cc(Br)c1OCc1ccccc1 | nt | nt | nt | nt | 11% | nt
CCOC(=O)c1c(NC(=O)CSc2nc3ccccc3s2)sc(C)c1C | 2% | -11% | 1% | -6% | 6% | 57%
O=C(O)CS(=O)(=O)CC(=O)O | 79µM* | ? | 16% | ? | -57% | 6%
COc1ccc(C(=O)NCC(O)c2ccc(C)cc2)cc1 (centres undefined) | nt | nt | nt | nt | 39% | nt
COC(=O)c1[nH]c2ccccc2c1NC(=O)CN1CCN(c2cccc(OC)c2)C(C)C1 (centres undefined) | ? | 16µM* | -4% | 12%[2.33 µM] | 2% | ?
Cc1nc(-c2ccc(C(=O)Nc3cccc(Br)c3)cc2)cs1 | ? | 4% | 50µM* | 2% | -28% | 68%
CSCCC(NC(=O)c1ccccc1Cl)C(=O)Nc1cccc(S(=O)(=O)N2CCCC2)c1 (centres undefined) | -10% | -4% | nt | 45µM* | -17% | 41%
O=C(COC(=O)C1(c2ccccc2F)CCCC1)N1CCN(C(=O)c2ccco2)CC1 | 1% | -2% | 2% | 50µM* | 6% | 0%
COc1ccc2c(c1)O[C@H](c1ccc3c(c1)OCO3)[C@@H](OC(=O)NCc1ccc3c(c1)OCO3)C2=O | nt | nt | 0% | nt | nt | nt
Cc1oc(-c2ccccc2)nc1C(=O)Nc1ccc(S(=O)(=O)NC2CC2)cc1 | nt | nt | nt | nt | 2% | nt
Cc1nnc(C)n1/N=C/c1cc2ccccc2nc1Cl | -19% | 0% | 14% | 4% | -10% | 20%
CCCNC(=O)NC(=O)CN(C)c1ccccc1 | nt | nt | nt | nt | 20% | nt
C=CCn1c(N)c(C(=O)NCc2cccnc2)sc1=S | -28% | 23% | -20% | ? | -15% | -2%
COc1ccc(N2CCN(CCCn3c(=S)[nH]c4ccccc4c3=O)CC2)cc1 | 28µM* | ? | 2% | 7% | 0% | 27%
Cc1ccc(NCC(=O)Nc2cccc(S(=O)(=O)N(C)C)c2)cc1S(=O)(=O)N1CCCCCC1 | -7% | -33% | nt | ? | -10% | -12%
Cc1ccc(N2CCN(CC(O)COc3cccc4ccccc34)CC2)cc1 (centres undefined) | 35µM* | 45µM* | ? | 40µM* | ? | ?
Cc1ccc(S(=O)(=O)NNc2c3ccccc3nc3ccc(Cl)cc23)cc1 | nt | nt | nt | nt | 25µM* | nt
